This passage reports growth results from PubChem BioAssay (NCI).

About 83,000 compounds went through this panel and 20% of them were active in at least one assay; those are over-represented in the sample as a whole.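 Treatment: one concentration, 48 hours, 96-well format. Scoring: percent growth, with anything below 10 considered active.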 A number with no mark means an inactive call. Activity calls are given as the source filed them.

The first assay concerns NCI-H460 lung. Description: NCI-60 one-dose screen, 48 h (100 = growth as untreated, 0 = no growth, -100 = all killed). The settings on record: 10 µM unless noted.
Turning to `COc1ccc(S(=O)(=O)N2CCCCC2)cc1NC(=O)c1[nH]c(C)c2c1CCCCC2=O`, the growth was 34.8%.

`Oc1ccccc1-c1nnc(CNc2ccc(Cl)cc2)o1`: the growth is 7.25% (active).

As for `CCN=C1C=CC(=C(c2ccc(N)cc2)c2ccc(N(CC)CC)c(C)c2)C=C1`, the growth is -53.9% (active).

As for `COc1ccc(S(=O)(=O)N2CC3(COC3)C2)cc1NC(=O)c1[nH]c(C)c2c1CCCCC2=O`, the growth was 71.2%.

For `Cc1ccc(C2=NN3C(C2)c2cc(Br)ccc2OC32CCN(Cc3ccccc3)CC2)o1` (stereo unspecified), the growth was 98%.

As to `Oc1cccc2ccc(N/N=C/c3cc(CN4CCOCC4)c(O)c4ncccc34)nc12`, the growth was -7.47% (active).

On to `CC/C=C\C[C@H](O)C/C=C1/C(=O)C=C[C@@]1(C)C/C=C\CCCC(=O)OC`, for which the growth was 110%.

Turning to `N#CCCN=Nc1c(O)[nH]c2ccc([N+](=O)[O-])cc12`, the growth was 102%.

Take `O=C(N/N=C/c1ccccc1O)c1ccccc1Nc1ccnc(C(F)(F)F)c1`: the growth was -13.2% (active).

In the case of `COc1ccc(C2C(C#N)=C(N)Oc3n[nH]c(-c4cccs4)c32)cc1I` (stereo unspecified), the growth is 101%.

Regarding `O=S(=O)(Nc1ccc(OC(F)F)cc1)c1ccc(-c2cnc(C3CC3)o2)cc1`, the growth was 79.1%.

As to `O=C1C=C(OCC=C(Cl)Cl)C(=O)c2ccccc21`, the growth was 99.9%.

For the compound `Cc1cc(C)nc(SC2=C(Nc3ccc(O)cc3)C(=O)N(Cc3ccccc3)C2=O)n1`, the growth was 85.3% [40 µM].

For `Cc1cc2nc(NC(=O)CN3CCN(CCN4C(=O)c5cccc6cccc(c56)C4=O)CC3)sc2cc1C`, the growth was 91.7%.

In the case of `Cc1ccc2c(C(C[N+](=O)[O-])c3ccccc3F)c(-c3ccccc3)[nH]c2c1` (stereo unspecified), the growth was 20.9%.

For `CCc1nc(N)nc(N)c1C#CC(C)c1ccc(-c2ccncc2)cc1Cl` (stereo unspecified), the growth was 5.02% (active).

For `Cc1ccc(NC(=O)C2CCC(CN3CCN(C)CC3)CC2)cc1Nc1nccc(-c2cccnc2)n1` (stereo unspecified), the growth is 101%.

Take `CC/C=C\C[C@H]1C/C=C2/C(=O)C=C[C@H]2C/C=C\CCCC(=O)O1`: the growth was 27.4%.

`Cc1ccc(-c2onc3c(=O)[nH]nc(-c4ccccc4)c23)cc1`: the growth was 19.1%.

With `O=c1ccccc(-c2ccc(-c3ccco3)cc2)c1O`, the growth was 2.15% (active).

`COc1ccc(-c2cc(Nc3ccnc(N4CCOCC4)n3)on2)cc1`: the growth was 14.5%.

Regarding `Cc1ccccc1COc1ccc(-c2ccnn2-c2ccc(Cl)cc2)cc1`, the growth is 58.3%.

In the case of `COc1ccc(/C=N/C2=C(C#N)C(c3ccc(N(C)C)cc3)c3ccc4ccccc4c3O2)cc1` (stereo unspecified), the growth was 40.7%.

For `c1ccc(CCNc2ncnc3[nH]ncc23)cc1`, the growth is 117%.

Regarding `CN1CCN(CCCOc2cccc3nc(Nc4ccc(Cl)c(F)c4)ccc23)CC1`, the growth was 13.2%.

On to `FC(F)(F)c1[nH]ncc1-c1nc2ccc3n[nH]c(C#Cc4cccnc4)c3c2c2c1CCCC2`, for which the growth is 19.1%.

With `CCOc1nc(-c2ccccc2)cc2c(O)c(C(=O)O)[nH]c(=O)c12`, the growth was 102%.

For `CCCCn1cnc2c(Sc3c([N+](=O)[O-])ncn3C)nc(N)nc21`, the growth was 106%.

Take `COc1cc2c(cc1-c1c(C)noc1C)ncc1nc(C3CCCC3)n([C@H](C)COC(F)F)c12`: the growth was 51%.

For `CN1CCN(CCCOc2cccc3nc(Nc4cc(Cl)cc(Cl)c4)ccc23)CC1`, the growth is -37% (active).

As for `COc1ccc(CCNc2nc3c(c(=O)n(Cc4ccc(Br)cc4)c(=O)n3C)n2C)cc1OC`, the growth is 96.9%.

`O=C(/C=C/c1cc(CN2CCOCC2)c(O)c2ncccc12)c1cc(CN2CCOCC2)c(O)c2ncccc12`: the growth is 9.34% (active).

`Nc1nc2ccc3[nH]ncc3c2c2c1CCCC2`: the growth was 2.07% (active).

With `C#CCOc1ccc2ncnc(N3CCC(NC(=O)CCl)CC3)c2c1`, the growth was 81.5% [8.25 µM].

As to `CC1=C(O)C(=O)C(C(C#N)(C#N)C(C#N)C#N)C1` (stereo unspecified), the growth is 102%.

Regarding `COc1ccc(CN2c3ccccc3Oc3ccccc32)cc1O`, the growth is 13.3%.

In the case of `CN1CCN(c2ccc(Nc3c4ccccc4nc4ccccc34)cc2)CC1`, the growth is 104%.

Turning to `CCCCC(=O)OCC1OC(n2cnc3c(=S)nc[nH]c32)C(OC(=O)CCCC)C1OC(=O)CCCC` (stereo unspecified), the growth is 30.3%.

A further assay has as its system HOP-92 NSCLC. Described as above. The settings on record: 10 µM unless noted.
With `COc1ccc(S(=O)(=O)N2CCCCC2)cc1NC(=O)c1[nH]c(C)c2c1CCCCC2=O`, the growth was 26.9%.

As to `Oc1ccccc1-c1nnc(CNc2ccc(Cl)cc2)o1`, the growth is 52.5%.

`CCN=C1C=CC(=C(c2ccc(N)cc2)c2ccc(N(CC)CC)c(C)c2)C=C1`: the growth is -40.5% (active).

In the case of `COc1ccc(S(=O)(=O)N2CC3(COC3)C2)cc1NC(=O)c1[nH]c(C)c2c1CCCCC2=O`, the growth was 48.2%.

As to `Cc1ccc(C2=NN3C(C2)c2cc(Br)ccc2OC32CCN(Cc3ccccc3)CC2)o1` (stereo unspecified), the growth was 80%.

Consider `Oc1cccc2ccc(N/N=C/c3cc(CN4CCOCC4)c(O)c4ncccc34)nc12`, for which the growth was 43.5%.

Consider `CC/C=C\C[C@H](O)C/C=C1/C(=O)C=C[C@@]1(C)C/C=C\CCCC(=O)OC`, for which the growth was 99.6%.

As to `N#CCCN=Nc1c(O)[nH]c2ccc([N+](=O)[O-])cc12`, the growth was 102%.

Turning to `O=C(N/N=C/c1ccccc1O)c1ccccc1Nc1ccnc(C(F)(F)F)c1`, the growth was 7.01% (active).

Regarding `COc1ccc(C2C(C#N)=C(N)Oc3n[nH]c(-c4cccs4)c32)cc1I` (stereo unspecified), the growth is 88.2%.

Consider `O=S(=O)(Nc1ccc(OC(F)F)cc1)c1ccc(-c2cnc(C3CC3)o2)cc1`, for which the growth is 59.3%.

As to `O=C1C=C(OCC=C(Cl)Cl)C(=O)c2ccccc21`, the growth is 73.7%.

On to `Cc1cc(C)nc(SC2=C(Nc3ccc(O)cc3)C(=O)N(Cc3ccccc3)C2=O)n1`, for which the growth is 38.1% [40 µM].

On to `Cc1cc2nc(NC(=O)CN3CCN(CCN4C(=O)c5cccc6cccc(c56)C4=O)CC3)sc2cc1C`, for which the growth is 74.9%.

Take `Cc1ccc2c(C(C[N+](=O)[O-])c3ccccc3F)c(-c3ccccc3)[nH]c2c1` (stereo unspecified): the growth is 45.8%.

For the compound `CCc1nc(N)nc(N)c1C#CC(C)c1ccc(-c2ccncc2)cc1Cl` (stereo unspecified), the growth is 6.88% (active).

As to `Cc1ccc(NC(=O)C2CCC(CN3CCN(C)CC3)CC2)cc1Nc1nccc(-c2cccnc2)n1` (stereo unspecified), the growth was 85.5%.

`CC/C=C\C[C@H]1C/C=C2/C(=O)C=C[C@H]2C/C=C\CCCC(=O)O1`: the growth was 51.2%.

As to `Cc1ccc(-c2onc3c(=O)[nH]nc(-c4ccccc4)c23)cc1`, the growth is 31.8%.

For the compound `O=c1ccccc(-c2ccc(-c3ccco3)cc2)c1O`, the growth is 60.1%.

As for `COc1ccc(-c2cc(Nc3ccnc(N4CCOCC4)n3)on2)cc1`, the growth is 74.8%.

Take `Cc1ccccc1COc1ccc(-c2ccnn2-c2ccc(Cl)cc2)cc1`: the growth was 74.2%.

Regarding `COc1ccc(/C=N/C2=C(C#N)C(c3ccc(N(C)C)cc3)c3ccc4ccccc4c3O2)cc1` (stereo unspecified), the growth is 65.4%.

On to `c1ccc(CCNc2ncnc3[nH]ncc23)cc1`, for which the growth was 55.4%.

For `CN1CCN(CCCOc2cccc3nc(Nc4ccc(Cl)c(F)c4)ccc23)CC1`, the growth is 30.8%.

On to `FC(F)(F)c1[nH]ncc1-c1nc2ccc3n[nH]c(C#Cc4cccnc4)c3c2c2c1CCCC2`, for which the growth was 71.6%.

For the compound `CCOc1nc(-c2ccccc2)cc2c(O)c(C(=O)O)[nH]c(=O)c12`, the growth was 28.2%.

Consider `CCCCn1cnc2c(Sc3c([N+](=O)[O-])ncn3C)nc(N)nc21`, for which the growth was 76.2%.

Regarding `COc1cc2c(cc1-c1c(C)noc1C)ncc1nc(C3CCCC3)n([C@H](C)COC(F)F)c12`, the growth is 20%.

With `CN1CCN(CCCOc2cccc3nc(Nc4cc(Cl)cc(Cl)c4)ccc23)CC1`, the growth is 3.95% (active).

For the compound `COc1ccc(CCNc2nc3c(c(=O)n(Cc4ccc(Br)cc4)c(=O)n3C)n2C)cc1OC`, the growth was 92.8%.

In the case of `O=C(/C=C/c1cc(CN2CCOCC2)c(O)c2ncccc12)c1cc(CN2CCOCC2)c(O)c2ncccc12`, the growth is -4.72% (active).

`Nc1nc2ccc3[nH]ncc3c2c2c1CCCC2`: the growth was -12.6% (active).

On to `C#CCOc1ccc2ncnc(N3CCC(NC(=O)CCl)CC3)c2c1`, for which the growth is 56.8% [8.25 µM].

On to `CC1=C(O)C(=O)C(C(C#N)(C#N)C(C#N)C#N)C1` (stereo unspecified), for which the growth is 112%.

As to `COc1ccc(CN2c3ccccc3Oc3ccccc32)cc1O`, the growth is 32.8%.

Regarding `CN1CCN(c2ccc(Nc3c4ccccc4nc4ccccc34)cc2)CC1`, the growth is 178%.

`CCCCC(=O)OCC1OC(n2cnc3c(=S)nc[nH]c32)C(OC(=O)CCCC)C1OC(=O)CCCC` (stereo unspecified): the growth is 20.2%.
